# “And” between values parts separate entries of the source, which are not always exact repeats. Identical values can stand only once. Records with an inconclusive call do not appear. Unmarked numbers belong to inactive results. The source made the active and inactive calls. Calls come from the whole dose curve; as a rule, active = well fitted cell-killing curve with a large enough effect in the repeat runs; inconclusive = weak or mixed curves, or effect the other way; inactive = flat fitted curve, though single readings scatter.
# Experiment: qHTS RealTime-Glo MT Cell Viability Assay in HEK293 cells - 24 hour (AID 1224886); note: nearly all actives have a fitted effect of over 50% in size; for activity change, negative = cytotoxicity: top concentration of the series differs between compounds
# Settings: RealTime-Glo luminescence; series mostly up to 76.8 µM
# Source text: National Center for Advancing Translational Sciences [NCATS]
# NIH Chemical Genomics Center [NCGC]
# U.S. Environmental Protection Agency [EPA]
# National Institutes of Environmental Health Sciences [NIEHS]
# National Toxicology Program [NTP]
# U.S. Food and Drug Administration [FDA]
# Measure of cell viability is critical in the cell-base assay. Analysis of cell viability is necessary for the characterization of cell responses to cytotoxic drugs and environmental stress. A RealTime-Glo MT Cell Viability Assay to monitor cell viability in real time of continues cell culture during 40 hours of compound treatment was used to screen Tox21 10K library compounds in Hek293 cells. The RealTime-Glo MT Cell Viability Assay is a nonlytic, homogeneous, bioluminescent method to measure cell viability in real time using a simple, plate-based method. The assay involves adding NanoLuc luciferase and a cell-permeant prosubstrate to cells in culture. Viable cells reduce the proprietary prosubstrate to generate a substrate for NanoLuc luciferase. This substrate diffuses from cells into the surrounding culture medium, where it is rapidly used by the NanoLuc Enzyme to produce a luminescent signal. The signal correlates with the number of viable cells, making the assay well suited for cytotoxicity studies.
# Tox21 Assay Protocol Summary:
# The mixture of Hek293 cell suspension and reagents were dispensed at 600cells/6 ul/well in 1536-well tissue culture treated black solid bottom plates using a Multidrop dispenser. After the assay plates were incubated at a 37 C/5% CO2 incubator for 5 hours, 23 nL of compounds dissolved in DMSO, positive and negative controls was transferred to the assay plate by a pintool work station. The plates were incubated at 37 C for 40 hours. The luminescence intensity were measured at 0h, 8h, 16h, 24h, 32h and 40h time points using ViewLux plate reader during compound treatment.
# % is set by controls: 0 for no effect and ±100 for the full control effect; potency is the fitted concentration of half-maximal effect.
Structure (SMILES),Potency,"activity change, negative = cytotoxicity"
Nc1ccc([N+](=O)[O-])cc1,24.5 µM (active),–
OCC(c1ccc(Cl)cc1)c1ccc(Cl)cc1,30.9 µM (active),–
O=[N+]([O-])c1c(Cl)c(Cl)cc(Cl)c1Cl,inactive,–
C[C@]12CC[C@@H](O)C[C@@H]1CC[C@@H]1[C@@H]2CC[C@]2(C)C(=O)CC[C@@H]12,38.9 µM (active),–
CCN(CC)C(=O)Cl,inactive,–
COc1cc(OC)c(OC)cc1C=O,inactive,–
CN1CSC(=S)N(C)C1,17.3 µM (active) and 24.5 µM (active),–
CC1COC(Cn2cncn2)(c2ccc(Oc3ccc(Cl)cc3)cc2Cl)O1 (stereo not given),19.5 µM (active),–
O=S(=O)(C(Cl)(Cl)Cl)C(Cl)(Cl)Cl,11 µM (active),–
Cc1cc(C)c(C(=O)P(=O)(c2ccccc2)c2ccccc2)c(C)c1,38.9 µM (active),–
Cc1ccc(N(SC(F)(Cl)Cl)S(=O)(=O)N(C)C)cc1,5.49 µM (active),–
CCOC(=O)C(O)(c1ccc(Cl)cc1)c1ccc(Cl)cc1,22.1 µM (active) and 34.7 µM (active),–
Cc1ccc2nc3sc(=O)sc3nc2c1,–,3.52% [at 15.8 µM]
O=C1C(I)=CC(=C(c2cc(I)c(O)c(I)c2)c2ccccc2C(=O)O)C=C1I,inactive,–
N#Cc1cc([N+](=O)[O-])ccc1N,inactive,–
COc1ccc(C(c2ccc(OC)cc2)C(Cl)(Cl)Cl)cc1,48.7 µM (active),–
O=C(c1ccccc1)C(Cl)Cl,34.7 µM (active),–
Cc1cc(C(C)(C)c2ccc(O)c(C)c2)ccc1O,20.8 µM (active),–
Cc1nnc2n1-c1sc(CCc3ccc(CC(C)C)cc3)cc1C(c1ccccc1Cl)=NC2C (stereo not given),10.7 µM (active),–
Oc1c(I)cc(I)cc1I,inactive,–

# Reference: PubChem BioAssay (Tox21)
